Here are results for 7 molecules from PubChem BioAssay (EPA / NIEHS).

Inconclusive results are not listed. The source made the active and inactive calls. The calls were made as follows, unless noted: active = hit-call score of the fitted dose curve at least 0.9, where 1 is the maximum; inactive = score below 0.9.

Read-out in assay [1]: Monocyte Chemoattractant Protein-1 (MCP1), CCL2 (gene 6347)
In words: BSK_LPS_MCP1: BioMAP Diversity Plus: LPS Assay for Monocyte Chemoattractant Protein-1 (MCP1) Biomarker Activity (AID 2283081).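 As to AC50: secreted MCP-1 protein quantified by ELISA in culture supernatant.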 The conditions noted are these: primary human HUVEC with PBMC; actives raise or lower the signal. A digest of the protocol:
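LPS-stimulated HUVEC/PBMC co-culture; chemical, 24 h; MCP-1 by ELISA; bidirectional fit vs DMSO; cytotoxicity via SRB (0.1% stain, 10% TCA fix, 560 nm) in parallel wells.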

A short description of assay [2]: BSK_LPS_PGE2: BioMAP Diversity Plus: LPS Assay for Prostaglandin E2 (PGE2) Biomarker Activity (AID 2283082).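 As to AC50: secreted prostaglandin E2 measured by ELISA in LPS-stimulated co-culture.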 The note with it: primary human HUVEC with PBMC; actives raise or lower the signal. The essentials: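 LPS-activated HUVEC/PBMC co-culture; cmpd dosed, 24 h; PGE2 by ELISA; bidirectional fit vs DMSO; SRB (0.1%, TCA-fixed, 560 nm) in parallel plates for overt cytotox.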

Read-out in assay [3]: Macrophage colony-stimulating factor (MCSF), CSF1 (gene 1435)
In words: BSK_LPS_MCSF: BioMAP Diversity Plus: LPS Assay for Macrophage colony-stimulating factor (MCSF) Biomarker Activity (AID 2283083). The conditions noted are these: primary human HUVEC with PBMC; actives raise or lower the signal. A digest of the protocol:
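Compound is added to a human vascular primary co-culture of umbilical vein endothelium and blood mononuclear cells. After 24 h, M-CSF is quantified by ELISA. Signal changes are fitted in both directions against DMSO.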

Read-out in assay [4]: Tissue Factor, F3 (gene 2152)
As to the kind of experiment: BSK_LPS_TissueFactor: BioMAP Diversity Plus: LPS Assay for Tissue Factor Biomarker Activity (AID 2283084). The note with it: primary human HUVEC with PBMC; actives raise or lower the signal. The essentials: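 In this co-culture system of umbilical vein endothelium with PBMC, stimulated with LPS, cell-surface CD142 is detected by ELISA at 24 h. Endpoint values derive from bidirectional fitting, DMSO serving as baseline.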

Read-out in assay [5]: Vascular cell adhesion molecule 1 (VCAM1), VCAM1 (gene 7412)
As to the kind of experiment: BSK_LPS_VCAM1: BioMAP Diversity Plus: LPS Assay for Vascular cell adhesion molecule 1 (VCAM1) Biomarker Activity (AID 2283086). The note with it: primary human HUVEC with PBMC; actives raise or lower the signal. The essentials: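 HUVEC + PBMC co-culture, LPS system; compound 24 h; VCAM-1 by ELISA; bidirectional fit vs DMSO control; parallel SRB (0.1%, TCA-fixed, 560 nm) for cytotoxicity.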

Read-out in assay [6]: CD38, CD38 (gene 952)
As to the kind of experiment: BSK_SAg_CD38: BioMAP Diversity Plus: SAg Assay for CD38 Biomarker Activity (AID 2283087). The note with it: primary human HUVEC with PBMC; actives raise or lower the signal. A digest of the protocol:
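Human HUVEC plus PBMC co-culture stimulated with superantigen; CD38 measured by ELISA 24 h after chemical dosing. Fluorescence read-out, bidirectional fit against DMSO; cytotoxicity tracked in parallel by SRB and Alamar Blue.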

Read-out in assay [7]: CD40, CD40 (gene 958)
In words: BSK_SAg_CD40: BioMAP Diversity Plus: SAg Assay for CD40 Biomarker Activity (AID 2283088). The note with it: primary human HUVEC with PBMC; actives raise or lower the signal. The essentials:
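Fluorescence ELISA read-out of CD40 from umbilical vein endothelium plus peripheral blood mononuclear cells, sampled 24 h after dosing. Values come from bidirectional curve fitting with DMSO as baseline.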

Read-out in assay [8]: CD69, CD69 (gene 969)
In words: BSK_SAg_CD69: BioMAP Diversity Plus: SAg Assay for CD69 Biomarker Activity (AID 2283089).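 As to AC50: cell surface CD69 protein quantified by ELISA with fluorescence detection.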 The conditions noted are these: primary human HUVEC with PBMC; actives raise or lower the signal. The essentials: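 ELISA, fluorescence read-out: CD69 on human umbilical vein endothelial cell + PBMC co-culture, 24 h post-dosing. Gain or loss of signal fitted bidirectionally against DMSO baseline.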

Read-out in assay [9]: Monocyte Chemoattractant Protein-1 (MCP1), CCL2 (gene 6347)
As to the kind of experiment: BSK_SAg_MCP1: BioMAP Diversity Plus: SAg Assay for Monocyte Chemoattractant Protein-1 (MCP1) Biomarker Activity (AID 2283090). The conditions noted are these: primary human HUVEC with PBMC; actives raise or lower the signal. A digest of the protocol:
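MCP-1 levels in the endothelial–PBMC SAg co-culture were quantified by ELISA at 24 h post-dosing; both increases and decreases versus DMSO scored. Cytotoxicity monitored by SRB total protein in parallel cultures.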

Read-out in assay [10]: E-selectin (Homo sapiens) (UniProt P16581)
As to the kind of experiment: BSK_SAg_Eselectin: BioMAP Diversity Plus: SAg Assay for Eselectin Biomarker Activity (AID 2283091). The note with it: primary human HUVEC with PBMC; actives raise or lower the signal. A digest of the protocol: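 Primary human endothelial cells and peripheral blood mononuclear cells were co-cultured and exposed to chemical for 24 hours. E-selectin levels were then quantified by ELISA, with bidirectional curve fitting normalised to DMSO controls.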

The nature of assay [11]: BSK_SAg_PBMCCytotoxicity: PBMC Cytotoxicity Assessment in the BioMAP Diversity Plus: SAg Assay (AID 2283093).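 Also: PBMC viability measured as Alamar Blue reduction fluorescence at 546/580 nm; fitted both ways against DMSO so a hit may be loss or gain of signal.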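 As to AC50: PBMC superantigen activated with SEB plus TSST-1 one hour after compound addition.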 The note with it: primary human HUVEC with PBMC. The essentials: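 HUVEC/PBMC co-culture; PBMC exposed to chemical 1 h before SEB and TSST-1 activation (20 ng/mL each), incubated 90 h, then Alamar Blue 6 h, fluorescence 546/580 nm. Bidirectional fit versus DMSO baseline.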

Read-out in assay [12]: Interleukin-8 (IL8), CXCL8 (gene 3576)
As to the kind of experiment: BSK_SAg_IL8: BioMAP Diversity Plus: SAg Assay for Interleukin-8 (IL8) Biomarker Activity (AID 2283094). The conditions noted are these: primary human HUVEC with PBMC; actives raise or lower the signal. A digest of the protocol: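 ELISA read-out of IL-8 in a primary human vascular co-culture (umbilical vein endothelium plus PBMC), taken 24 h after compound addition. Values derive from bidirectional fits against DMSO negative controls.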

Assay [13] in a line: BSK_SAg_Proliferation: Cell Proliferation Assessment in the BioMAP Diversity Plus: SAg Assay (AID 2283095).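 Also: relative cell number as total protein by SRB absorbance in sub-confluent culture.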 The conditions noted are these: primary human HUVEC with PBMC. The essentials:
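Cells (endothelium plus PBMC, human primary) were dosed with chemical, cultured 96 h, fixed in 10% TCA and stained with 0.1% SRB. Absorbance at 560 nm gave relative protein, fitted bidirectionally relative to DMSO.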

Assay [14] can be described thus: BSK_SAg_SRB: Viability Assessment in the BioMAP Diversity Plus: SAg Assay (AID 2283096).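 Also: cells read one day after compound addition; hits may be either gain or loss of signal compared with DMSO.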 The conditions noted are these: primary human HUVEC with PBMC. The essentials: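 Human umbilical vein endothelial cells co-cultured with PBMC, read 24 h after compound dosing. Total protein measured by sulforhodamine B staining (0.1% SRB after 10% TCA fixation, absorbance 560 nm); bidirectional fit versus DMSO baseline.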

Read-out in assay [15]: Monokine induced gamma interferon (MIG), CXCL9 (gene 4283)
In words: BSK_SAg_MIG: BioMAP Diversity Plus: SAg Assay for Monokine induced gamma interferon (MIG) Biomarker Activity (AID 2283092). The note with it: primary human HUVEC with PBMC; actives raise or lower the signal. The essentials:
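ELISA readout of MIG/CXCL9; primary human umbilical vein endothelial cells co-cultured with peripheral blood mononuclear cells; 24 h post-dose; gain/loss fit vs DMSO baseline.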

Assay [16] concerns the target human CYP19A1, CYP19A1 (gene 1588) (UniProt P11511). As to the kind of experiment: NVS_ADME_hCYP19A1: NovaScreen (NVS) CYP450-related Enzyme Activity (ADME) Assay for human CYP19A1 (AID 2283098; active = hit-call score of the fitted dose curve at least 0.9, where 1 is the maximum). A digest of the protocol: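 Recombinant enzyme in a cell-free format, read 0.5 h after dosing by fluorescence from a fluorogenic substrate. Loss of signal was fitted against acetonitrile as baseline. Primary screen in duplicate at 10 uM, actives then tested in concentration series.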

Chain of E-selectin (Homo sapiens) (P16581 whole entry, looked up): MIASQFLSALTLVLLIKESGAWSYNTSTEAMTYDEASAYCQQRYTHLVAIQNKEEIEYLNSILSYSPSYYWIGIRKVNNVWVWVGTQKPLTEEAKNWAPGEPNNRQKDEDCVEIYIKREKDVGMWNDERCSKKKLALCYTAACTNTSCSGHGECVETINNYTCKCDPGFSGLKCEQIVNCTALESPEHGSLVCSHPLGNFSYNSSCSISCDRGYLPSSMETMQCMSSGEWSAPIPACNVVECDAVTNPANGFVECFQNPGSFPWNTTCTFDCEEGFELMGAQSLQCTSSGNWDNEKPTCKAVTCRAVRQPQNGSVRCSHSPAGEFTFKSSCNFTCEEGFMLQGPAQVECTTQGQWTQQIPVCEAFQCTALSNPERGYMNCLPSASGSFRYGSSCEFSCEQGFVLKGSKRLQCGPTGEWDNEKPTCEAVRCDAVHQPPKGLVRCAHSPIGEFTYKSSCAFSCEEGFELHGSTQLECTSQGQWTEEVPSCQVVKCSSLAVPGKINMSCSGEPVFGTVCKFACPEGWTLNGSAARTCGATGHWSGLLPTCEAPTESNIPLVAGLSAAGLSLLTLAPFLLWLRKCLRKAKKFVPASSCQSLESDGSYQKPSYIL
Chain of human CYP19A1, CYP19A1 (gene 1588) (P11511 whole entry, looked up): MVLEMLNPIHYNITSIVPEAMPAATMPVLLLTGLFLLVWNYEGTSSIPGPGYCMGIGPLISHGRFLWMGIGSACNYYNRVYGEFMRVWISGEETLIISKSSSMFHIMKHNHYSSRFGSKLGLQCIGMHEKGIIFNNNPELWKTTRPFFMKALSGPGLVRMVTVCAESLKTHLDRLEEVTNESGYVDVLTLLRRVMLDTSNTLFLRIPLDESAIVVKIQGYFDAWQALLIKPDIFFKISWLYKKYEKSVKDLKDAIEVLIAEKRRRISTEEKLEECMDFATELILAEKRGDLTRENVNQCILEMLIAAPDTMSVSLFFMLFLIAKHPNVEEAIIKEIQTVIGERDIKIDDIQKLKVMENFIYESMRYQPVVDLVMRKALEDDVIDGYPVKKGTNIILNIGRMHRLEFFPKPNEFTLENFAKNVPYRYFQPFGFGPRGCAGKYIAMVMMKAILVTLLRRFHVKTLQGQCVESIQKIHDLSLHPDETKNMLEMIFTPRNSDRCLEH

With `CC(c1ccc(O)cc1)(c1ccc(O)cc1)c1ccc(O)cc1`, the AC50 in assay [1] was 20 µM (active); in assay [2], 34.6 µM (active); in assay [3] it was 26.4 µM (active); in assay [5] it was 16.2 µM (active); in [6], 24.5 µM (active); in assay [7], 20.5 µM (active). In addition, the AC50 in assay [8] is 20 µM (active); in assay [9], 25.9 µM (active); in assay [10], 13.9 µM (active); in [12], 20 µM (active); in [13] it was 21.6 µM (active); in assay [14] it was 15.7 µM (active). Besides, the outcome in [4] and in [11] was inactive.

Regarding `O=NN(c1ccccc1)c1ccccc1`, the outcome in assay [1], in assay [3], in [4], in assay [5], in [6] and in assay [7] was inactive. The result in assay [8], in [9], in assay [10], in assay [11], in assay [12] and in assay [13] was inactive. The result in assay [14] was inactive. Also, the AC50 in assay [2] was 2.14 µM (active).

Consider `Cc1ccccc1O`, for which the outcome in [1], in [3], in assay [4], in [5], in assay [6] and in assay [7] was inactive. For the same molecule, the outcome in assay [8], in assay [9], in assay [10], in assay [11], in [12] and in assay [13] was inactive. In addition, the outcome in [14] was inactive. In assay [2], the AC50 was 3.97 µM (active).

For the molecule `CCC(C)(CC)c1cc(NC(=O)c2c(OC)cccc2OC)on1`, the result in [1], in [2], in assay [3], in [4], in [5] and in assay [6] was inactive. Also, the outcome in [7], in [8], in assay [9], in assay [10], in [15] and in assay [11] was inactive. For the same molecule, the outcome in assay [12], in assay [13] and in [14] was inactive.

For `Cc1cc(-c2ccc(N)c(C)c2)ccc1N`, the outcome in [1], in assay [3], in assay [4], in [5], in [6] and in assay [7] was inactive. Besides, the outcome in [8], in assay [9], in assay [10], in assay [15], in assay [11] and in assay [12] was inactive. Moreover, the outcome in assay [14] and in assay [16] was inactive. In addition, the concentration at half-maximal activity (AC50) is 7.16 µM (active) in [2] and 11.8 µM (active) in assay [13].

Take `C=CC(N)=O`: the outcome in [1], in assay [2], in [3], in [4], in assay [5] and in [6] was inactive. For the same molecule, the result in assay [7], in assay [8], in assay [9], in assay [10], in assay [15] and in [11] was inactive. In addition, the result in [12], in assay [13] and in [14] was inactive.

As for `CCC(C)c1cc([N+](=O)[O-])cc([N+](=O)[O-])c1O` (configuration not stated), the AC50 in [1] is 15 µM (active); in assay [2] it was 6.51 µM (active); in assay [3], 20 µM (active); in assay [5], 20 µM (active); in [6], 18.7 µM (active); in [7] it was 14.3 µM (active). Further, the AC50 was 12.4 µM (active) in assay [8]; 23.5 µM (active) in [9]; 14.2 µM (active) in assay [10]; 5.36 µM (active) in assay [11]; 8.89 µM (active) in assay [12]; 19.6 µM (active) in [13]. Further, the AC50 in assay [14] was 18 µM (active). The result in assay [4] was inactive.
